Data published in PubChem BioAssay (NCATS).
Inconclusive results are not listed. A call without a number means that no potency is given here. The source made the active and inactive calls. The call rests on the fitted dose curve; in most records, active means well fitted cell-killing curve with a large enough effect; inconclusive means small, poorly fitted or top-dose-only effect; inactive means no such curve, though single readings can be large or run the other way.

Test: qHTS of pediatric cancer cell lines to identify multiple opportunities for drug repurposing: Primary screen for SJ-GBM2 cells (AID 1347091)
Settings: SJ-GBM2 viability, CellTiter-Glo luminescence, 48 h; series mostly up to 46 µM
Text: Drug repurposing or repositioning has been offered as a strategy for drug development in oncology programs. This approach has special potential for childhood cancers and other rare or orphan diseases, where the expected return on new drug development has been a disincentive to pharmaceuticals.
In this project we exploit the poly-pharmacology of drugs to discover new indications via phenotypic screening of a panel of 19 well-characterized cell lines derived from solid tumors seen in children and adolescents. The goal is to identify approved drugs with previously unrecognized anticancer properties that has the potential to reveal new mechanisms and biological processes involved in carcinogenesis or drug resistance. We employed a titration-based paradigm (quantitative high-throughput screening or qHTS), where all compounds were tested at multiple concentrations for their effect on cell viability. Concentration-response curves (CRCs) were derived directly from the primary screen, and both potency and efficacy values were used to identify compounds with robust bioactivity profiles. We screened the NIH Chemical Genomics Center (NCGC) Pharmaceutical Collection (NPC) and Mechanism Interrogation Plate (MIPE) small molecule collections of approved and investigational compounds against these cell lines; and measured metabolically active cells after 48 hours of compound treatment as a proxy for cell viability.
Assay Submitter: Nathalia J. Martinez, National Center for Advancing Translational Sciences, National Institutes of Health, Rockville, MD, USA; email: natalia.martinez@nih.gov
[1] Shen, M et al. Quantitative high-throughput phenotypic screening of pediatric cancer cell lines identifies multiple opportunities for drug repurposing. Oncotarget 2017 Dec 19;9(4):4758-4772. PMID 29435139.
The cells were obtained from University of North Carolina (UNC), Pediatric Preclinical Testing Program (PPT), and Coriell Institute (CI).
qHTS cell viability assay:
Cells were assayed in growth media at a density of 500-1,000 cells/well. Five microliters of cells were dispensed into 1,536-well, white, solid-bottom, TC-treated plates (Greiner Bio One) using a multidrop dispenser and incubated at 37 degrees C, 5% CO2, under a humidified atmosphere for 5 hours. Twenty-three nanoliters of compounds and controls (neutral control DMSO or positive control bortezomib at final concentration of 2.3 µM) were subsequently transferred by Kalypsys pintool. For primary screens, the MIPE collection was tested at 11-point dilutions (final concentrations range from 0.78 nM to 46 µM) and the NPC collection at 8-point dilutions (final concentrations range from 0.59 nM to 46 µM). Compounds tested in follow-up screens were assayed at 11-point dilutions. Cells were incubated for 48 hours, followed by addition of 3 uL of CellTiter-Glo (Promega). After a 15 min incubation at room temperature, samples were analyzed for luminescence intensity using a ViewLux High-throughput CCD imager equipped with clear filters.
Potency means the concentration at half of the fitted maximal effect.

SMILES | Potency
Oc1ccc(C2CNCCc3c2cc(O)c(O)c3Cl)cc1 (stereo not given) | inactive
CCCc1nn(C)c2c(=O)[nH]c(-c3cc(S(=O)(=O)N4CCN(C)CC4)ccc3OCC)nc12 | inactive
N[C@@H]1CONC1=O | inactive
CCc1cncnc1N1CCN(Cc2nc3ccc(C(F)(F)F)cc3[nH]2)CC1 | inactive
CCc1ccc(CCOc2ccc(CC3SC(=O)NC3=O)cc2)nc1 (stereo not given) | inactive
NS(=O)(=O)c1cc2c(cc1Cl)NC=NS2(=O)=O | inactive
O=C(Nc1nc2ccccc2n1CCN1CCOCC1)c1cccc([N+](=O)[O-])c1 | 14.8 µM (active)
O=C(NOC[C@H](O)CO)c1ccc(F)c(F)c1Nc1ccc(I)cc1F | inactive
CCC(C)n1ncn(-c2ccc(N3CCN(c4ccc(OC[C@H]5CO[C@](Cn6cncn6)(c6ccc(Cl)cc6Cl)O5)cc4)CC3)cc2)c1=O (stereo not given in full) | 1.66 µM (active)
COc1ccc(-c2ccc3c(N4CCOCC4)nc(N4C[C@@H](C)O[C@@H](C)C4)nc3n2)cc1CO | 0.296 µM (active)
O=C(C=Cc1ccc(/C=C/C(=O)Nc2ccc(C3=NCCN3)cc2)cc1)Nc1ccc(C2=NCCN2)cc1 | inactive
Cc1ccnc(NS(=O)(=O)c2ccc(NC(=O)Nc3ccc(S(=O)(=O)Nc4nccc(C)n4)cc3)cc2)n1 | 16.6 µM (active)
Cc1ccc(-n2nc(C(C)(C)C)cc2NC(=O)Nc2ccc(OCCN3CCOCC3)c3ccccc23)cc1 | inactive
CC(C)NCC(O)COc1ccc(COCCOC(C)C)cc1 (stereo not given) | inactive
C[C@]12CCC(=O)C=C1CC[C@@H]1[C@@H]2[C@@H](O)C[C@@]2(C)[C@H]1CC[C@]2(O)C(=O)CO | inactive
Cc1cnc(Nc2ccc(OCCN3CCCC3)cc2)nc1Nc1cccc(S(=O)(=O)NC(C)(C)C)c1 | inactive
CNC(=O)c1ccccc1Sc1ccc2c(/C=C/c3ccccn3)n[nH]c2c1 | 5.31 µM (active)
Cc1oncc1C(=O)Nc1ccc(C(F)(F)F)cc1 | inactive
CCCS(=O)(=O)Nc1ccc(F)c(C(=O)c2c[nH]c3ncc(-c4ccc(Cl)cc4)cc23)c1F | 18.7 µM (active)
COc1ccc([C@@H]2CC(=O)c3c(O)cc(O[C@@H]4O[C@H](CO[C@@H]5O[C@@H](C)[C@H](O)[C@@H](O)[C@@H]5O)[C@@H](O)[C@H](O)[C@@H]4O)cc3O2)cc1O | inactive

SMILES | Potency
CCN(CC)CCCC(C)Nc1ccnc2cc(Cl)ccc12 (stereo not given) | inactive
O=NN(CCCl)C(=O)NCCCl | inactive
NC(N)=NC(=O)c1nc(Cl)c(N)nc1N | inactive
COc1ccc(-c2ccc3c(N4CCOC[C@H]4C)nc(N4CCOC[C@H]4C)nc3n2)cc1CO | 0.0083 µM (active)
O=C(O)COCCN1CCN(C(c2ccccc2)c2ccc(Cl)cc2)CC1 (stereo not given) | inactive
COc1cc(Nc2ncc3c(n2)-c2ccc(Cl)cc2C(c2c(F)cccc2OC)=NC3)ccc1C(=O)O | 0.0209 µM (active)
Cc1cccc(-c2[nH]c(C(C)(C)C)nc2-c2ccc3nccnc3c2)n1 | 8.33 µM (active)
COc1cc2c(cc1OC)CN(CCc1ccc(NC(=O)c3cccc4c(=O)c5cccc(OC)c5[nH]c34)cc1)CC2 | inactive
Cc1csc(NC(=O)c2sc3nc4c(c(C(F)(F)F)c3c2N)CCC4)n1 | inactive
N#Cc1ccc(C(c2ccc(C#N)cc2)n2cncn2)cc1 | inactive
Cc1n[nH]c(C)c1Cc1sc2c(c1C(=O)N1C[C@H](O)CO1)c(=O)n(C)c(=O)n2CC(C)C | inactive
CN(C(=O)c1ccc(F)cc1C(F)(F)F)C1CCN(c2nnc(-c3ccnn3C)c3ccccc23)CC1 | inactive
O=c1n(CCCN2CCN(c3cccc(Cl)c3)CC2)nc2ccccn12 | inactive
NCCc1ccc(O)c(O)c1 | inactive
CCn1cc(C(=O)O)c(=O)c2cc(F)c(N3CCNC(C)C3)c(F)c21 (stereo not given) | inactive
CCOc1ccn(-c2ccc(F)cc2)c(=O)c1C(=O)Nc1ccc(Oc2ccnc(N)c2Cl)c(F)c1 | 0.059 µM (active)
Nc1ncnc2nc(-c3ccc(N4CCOCC4)nc3)cc(-c3cccc(Br)c3)c12 | inactive
O=C1CCCC2=C1C(c1[nH]ncc1Cl)N=C(Nc1nc3ccccc3o1)N2 (stereo not given) | inactive
Cc1cn[nH]c1 | inactive
CC1(C)SCCN(S(=O)(=O)c2ccc(OCC#CCO)cc2)[C@@H]1C(=O)NO | inactive
